This note sets out measurements from PubChem BioAssay (NCI).

Holding throughout (assay): NCI-60 one-dose screen, 48 h (100 = growth as untreated, 0 = no growth, -100 = all killed)
Conditions in all cases: 10 µM unless noted

The test system of test [1] is SR leukemia.
Test [2] relates to RPMI-8226 leukemia.
The test system of test [3] is OVCAR-8 ovarian.
Test [4] deals with OVCAR-5 ovarian.
In test [5] the test system is OVCAR-4 ovarian.
Test [6] has as its system SK-OV-3 ovarian.
The test system of test [7] is IGROV1 ovarian.
Test [8] relates to OVCAR-3 ovarian.
Test [9] deals with HS 578T breast.
For test [10], the system named is NCI/ADR-RES ovarian.
The test system of test [11] is T-47D breast.
The subject of test [12] is BT-549 breast.
Test [13] concerns MDA-MB-435 melanoma.
Test [14] concerns SW-620 colon.
Test [15] deals with MCF7 breast.
In test [16] the test system is HCT-116 colon.
The test system of test [17] is HCC-2998 colon.
Test [18] has as its system KM12 colon.
Test [19] concerns MDA-MB-468 breast.

About 83,000 compounds went through this panel and 20% of them were active in at least one assay; those are over-represented in the sample as a whole.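 Each cell line was grown in a 96-well plate and treated with one concentration of compound for 48 hours. Values below 10 were considered active.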 Values without a mark were called inactive. Activity calls are given as the source filed them.

Take `CC1CCc2c(sc3nc(SCC(=O)c4cccc(Br)c4)n(-c4ccccc4)c(=O)c23)C1` (stereo not drawn): the growth in test [1] was 22.3%; in test [2], 58.8%; in [3] it was 19.2%; in test [4], 47.8%; in [5], 30.6%; in test [6], 58%. Moreover, the growth in test [7] is 33.7%; in test [8] it was 55.7%; in test [9], 57.7%; in [10] it was 35.2%; in test [11], 15.9%; in test [12] it was 78.5%. In addition, the growth in test [13] was 29.5%; in [14], 28.5%; in test [15] it was 56.9%; in [16], 2.87% (active); in [17], 60.6%; in [18], 89.6%. The growth in test [19] is 29.6%.
Regarding `O=C(Cn1c(/C=C/c2ccc([N+](=O)[O-])cc2)nc2ccccc2c1=O)Nc1ccccc1`, the growth in test [1] is 88.1%; in [2], 93.8%; in [3], 65.8%; in test [4], 80%; in test [5] it was 56.8%; in test [6], 71.9%. Besides, the growth was 74.6% in test [7]; 81.4% in test [8]; 54.2% in test [9]; 54% in test [10]; 79.9% in test [11]; 63.1% in [12]. Further, the growth is 91% in test [13]; 83.6% in [14]; 78.5% in test [15]; 61.2% in [16]; 79.8% in test [17]; 77.3% in test [18]. Moreover, the growth in test [19] was 45.4%.
With `CC(=O)C[n+]1cccc2c3ccccc3ccc21`, the growth was 66.3% in [1]; 64% in [2]; 81.5% in [3]; 103% in test [4]; 63.8% in test [5]; 96.1% in [6]. For the same compound, the growth is 95.2% in test [7]; 70% in test [8]; 102% in [9]; 107% in [10]; 77.2% in test [11]; 107% in test [12]. Further, the growth is 84.6% in test [13]; 92.3% in test [14]; 77.7% in test [15]; 87.4% in test [16]; 114% in test [17]; 88.2% in test [18]. For the same compound, in test [19], the growth was 8.54% (active).
Take `Cc1ccc(-c2cc(C(=O)N=Nc3c(O)[nH]c4ccc(F)cc34)c3ccccc3n2)cc1`: the growth was 56.8% in test [1]; 103% in test [2]; 16.8% in test [3]; 70% in test [4]; 1.07% (active) in test [5]; 94.3% in [6]. Besides, the growth is 52.9% in [7]; 95.3% in test [8]; 32.1% in test [9]; 3.61% (active) in test [10]; 39.9% in test [11]; 39.1% in test [12]. Besides, the growth in test [13] was 61%; in test [14], 19.4%; in test [15] it was 18%; in test [16] it was 21%; in test [17], 35.9%; in test [18] it was 51.2%. Further, the growth in test [19] was 31.1%.
In the case of `COc1cc(CNC(=O)C[C@H](C)CCC=C(C)C)ccc1OCc1cn(-c2ccc(Cl)c(Cl)c2)nn1`, the growth in test [1] was 27.1%; in test [2] it was 77.6%; in [3], 46.3%; in test [4], 86.4%; in test [5], 53.4%; in [6], 99%. Besides, the growth in test [7] was 83.1%; in [8], 60.1%; in test [9], 57%; in test [10], 36.5%; in test [11], 33.6%; in [12], 71.7%. Besides, the growth in test [13] is 91.3%; in test [14], 29.9%; in test [15], 49.6%; in [16], 29.8%; in [17], 93.5%; in test [18], 82.7%. In test [19], the growth is 55%.
Consider `CC[C@]12C=CCN3CC[C@]4(C(=C(C(=O)OC)C1)Nc1cc(OC)c([C@@H]5[C@H]6O[C@H]6[C@@]6(CC)CC(C(=O)OC)=C7Nc8cc(OC)ccc8[C@@]78CCN5[C@@H]68)cc14)[C@@H]32`, for which the growth in [1] is 5.93% (active); in test [2], 24.2%; in test [3] it was 53.1%; in [4], 93.2%; in test [5], 59.8%; in test [6], 116%. Besides, the growth is 64% in test [7]; 55.8% in test [8]; 87.2% in test [9]; 80.8% in test [10]; 25.7% in test [11]; 62.8% in test [12]. The growth in test [13] is 57.6%; in [14] it was 50.4%; in [15] it was 17.2%; in test [16], 20.5%; in test [17] it was 112%; in test [18] it was 49.6%. Further, the growth in test [19] was 28.9%.
As for `COc1ccc(-c2nc3ccccc3n2CC(=O)N=Nc2c(O)[nH]c3ccc(Br)cc23)cc1`, the growth in test [1] is 7.92% (active); in test [2], 79.1%; in test [3] it was 71.1%; in test [4], 113%; in test [5], 91.3%; in test [6], 96.8%. In addition, the growth in test [7] is 60.3%; in test [8], 48.7%; in [9] it was 68.7%; in test [10], 78.9%; in test [11] it was 90.9%; in test [12] it was 53.3%. For the same compound, the growth in test [13] was 23.3%; in [14], 83%; in test [15], 43.7%; in test [16], 51.9%; in test [17], 108%; in test [18] it was 71.1%. Moreover, the growth in test [19] was 56.1%.
